What was measured:
[1] = molecular target: Eukaryotic translation initiation factor 3 subunit B (UniProt P55884); assay: cross-linking mass spectrometry
Histone H2A type 2-B = Histone H2A type 2-B (UniProt Q8IUE6); assay: cross-linking mass spectrometry
[2] = molecular target: Large ribosomal subunit protein eL6 (UniProt Q02878); assay: cross-linking mass spectrometry
[3] = molecular target: Large ribosomal subunit protein eL8 (UniProt P62424); assay: cross-linking mass spectrometry
Nucleolar protein 16 = Nucleolar protein 16 (UniProt Q9Y3C1); assay: cross-linking mass spectrometry
[4] = molecular target: Large ribosomal subunit protein uL13 (UniProt P40429); assay: cross-linking mass spectrometry
[5] = molecular target: Large ribosomal subunit protein uL15 (UniProt P46776); assay: cross-linking mass spectrometry
[6] = molecular target: Large ribosomal subunit protein eL31 (UniProt P62899); assay: cross-link between two proteins; cross-linking mass spectrometry
[7] = molecular target: Large ribosomal subunit protein eL20 (UniProt Q02543); assay: as above
[8] = molecular target: Small ribosomal subunit protein uS4 (UniProt P46781); assay: cross-linking mass spectrometry
[9] = molecular target: Small ribosomal subunit protein uS9 (UniProt P62249); assay: cross-linking mass spectrometry
[10] = molecular target: Large ribosomal subunit protein eL19 (UniProt P84098); assay: cross-link between two proteins; cross-linking mass spectrometry
[11] = molecular target: Large ribosomal subunit protein eL36 (UniProt Q9Y3U8); assay: as above
[12] = molecular target: Large ribosomal subunit protein eL43 (UniProt P61513); assay: as above
[13] = molecular target: Small ribosomal subunit protein eS24 (UniProt P62847); assay: as above
[14] = molecular target: Small ribosomal subunit protein uS5 (UniProt P15880); assay: as above
[15] = molecular target: Small ribosomal subunit protein uS8 (UniProt P62244); assay: as above

Small ribosomal subunit protein uS4, P46781
listed as a hit [1]: yes

Histone H3.1, P68431
listed as a hit (Histone H2A type 2-B): yes

Large ribosomal subunit protein uL30, P18124
listed as a hit [2]: yes

Large ribosomal subunit protein eL13, P26373
listed as a hit [3]: yes
listed as a hit (Nucleolar protein 16): yes

Large ribosomal subunit protein uL16, P27635
listed as a hit [4]: yes
listed as a hit [5]: yes

Large ribosomal subunit protein uL3, P39023
listed as a hit [4]: yes
listed as a hit [6]: yes

Large ribosomal subunit protein uL13, P40429
listed as a hit [5]: yes
listed as a hit [7]: yes

Small ribosomal subunit protein uS3, P23396
listed as a hit [8]: yes
listed as a hit [9]: yes

Large ribosomal subunit protein eL30, P62888
listed as a hit [10]: yes

Large ribosomal subunit protein eL43, P61513
listed as a hit [10]: yes

Large ribosomal subunit protein uL1, P62906
listed as a hit [11]: yes

Large ribosomal subunit protein eL34, P49207
listed as a hit [12]: yes

Small ribosomal subunit protein uS17, P62280
listed as a hit [13]: yes

Small ribosomal subunit protein uS2, P08865
listed as a hit [14]: yes

Small ribosomal subunit protein uS5, P15880
listed as a hit [15]: yes

— PMC11447256
